Experimental data from PubChem BioAssay (NCATS).
Results filed as inconclusive are left out. The source made the active and inactive calls. Calls follow the shape of the full dose curve.

What was measured:
[1] = Primary qHTS for inhibitors of SARS-S pseudo-typed particle cell entry (AID 1479145); details: outcome: dose series up to 57.1 µM unless noted; also: nearly all actives have a fitted effect of over 45% in size; as to activity change, negative = inhibition: % is scaled to controls: 0 for no effect and ±100 for the full control effect
[2] = Primary qHTS for Huh7 cytotoxicity: counterscreen for inhibitors of MERS-S pseudotyped particle cell entry (AID 1479147); details: outcome: dose series up to 57.1 µM unless noted
[3] = Primary qHTS for inhibitors of MERS-S pseudo-typed particle cell entry (AID 1479149); details: outcome: dose series up to 57.1 µM unless noted; also: nearly all actives have a fitted effect of over 60% in size; as to activity change, negative = inhibition: % is scaled to controls: 0 for no effect and ±100 for the full control effect
[4] = Primary qHTS for Vero E6 cytotoxicity: counterscreen for inhibitors of SARS-S pseudo-typed particle cell entry (AID 1479150); details: outcome: dose series up to 57.1 µM unless noted; as to activity change, negative = cytotoxicity: % is scaled to controls: 0 for no effect and ±100 for the full control effect
[5] = Cytotoxicity counterscreen for inhibitors of SARS-CoV-2 cell entry (AID 1645845); details: outcome: dose series up to 57.1 µM unless noted; also: nearly all actives have a fitted effect of over 50% in size; as to activity change, negative = cytotoxicity: % is scaled to controls: 0 for no effect and ±100 for the full control effect
Outline: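 48 h compound treatment (after 1 h preincubation), HEK293-ACE2 cells, 37 C/5% CO2; ATP luminescence endpoint; normalized to cell wells and media blanks.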

[6] = Primary qHTS to identify inhibitors of SARS-CoV-2 cell entry (AID 1645846); details: SARS-CoV-2 pseudovirus cell entry assay, luminescence; activity change, negative = inhibition: at 57.1 µM (top of the series) unless noted; also: nearly all actives have a fitted effect of over 45% in size
Outline: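 Entry measured by luciferase signal 48 h after adding SARS-CoV-2-S pseudotyped MLV particles to HEK293-ACE2 cells preincubated 1 h with compounds. Normalisation: bald particles and spike particles.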

CC[C@H]1OC(=O)C[C@@H](OC(C)=O)[C@H](C)[C@@H](O[C@@H]2O[C@H](C)[C@@H](O[C@H]3C[C@@](C)(O)[C@@H](OC(=O)CC(C)C)[C@H](C)O3)[C@H](N(C)C)[C@H]2O)[C@@H](CC=O)C[C@@H](C)C(=O)/C=C/C(C)=C/[C@@H]1CO[C@@H]1O[C@H](C)[C@@H](O)[C@@H](OC)[C@H]1OC
inactive: Potency [1] | Potency [2] | Potency [3] | Potency [4] | Potency [5]

Cc1ncc([N+](=O)[O-])n1CCOC(=O)c1ccccc1
inactive: Potency [1] | Potency [2] | Potency [3] | Potency [4] | Potency [5]

OC[C@H]1O[C@@H](c2ccc(F)c(Cc3cc4ccccc4s3)c2)[C@H](O)[C@@H](O)[C@@H]1O
inactive: Potency [1] | Potency [2] | Potency [3] | Potency [4] | Potency [5]

Cc1cc(O)ccc1C(C)(C)C
inactive: Potency [1] | Potency [2] | Potency [3] | Potency [4] | Potency [5]

CCCCC(CC)COC(=O)CC(C(=O)OCC(CC)CCCC)S(=O)(=O)O (centres undefined)
inactive: Potency [1] | Potency [2] | Potency [3] | Potency [4] | Potency [5]

COc1ccc(/C=C/C(=O)OCCC(C)C)cc1
inactive: Potency [1] | Potency [2] | Potency [3] | Potency [4] | Potency [5]

CO[C@H]1C[C@@H]2CC[C@@H](C)[C@@](O)(O2)C(=O)C(=O)N2CCCC[C@H]2C(=O)O[C@H]([C@H](C)C[C@@H]2CC[C@@H](OC(=O)C(C)(CO)CO)[C@H](OC)C2)CC(=O)[C@H](C)/C=C(\C)[C@@H](O)[C@@H](OC)C(=O)[C@H](C)C[C@H](C)/C=C/C=C/C=C/1C
inactive: Potency [1] | Potency [2] | Potency [3] | Potency [4] | Potency [5]

COc1ccc2c(O[C@H]3CC4C(=O)N(C)CCCC/C=C\[C@@H]5C[C@@]5(C(=O)NS(=O)(=O)C5CC5)NC(=O)[C@@H]4C3)cc(-c3nc(C(C)C)cs3)nc2c1C (some centres undefined)
inactive: Potency [1] | Potency [2] | Potency [3] | Potency [4] | Potency [5]

CCO/N=C(\C(=O)N[C@@H]1C(=O)N2C(C(=O)O)=C(Sc3nc(-c4cc[n+](C)cc4)cs3)CS[C@H]12)c1nsc(NP(=O)(O)O)n1
inactive: Potency [1] | Potency [2] | Potency [3] | Potency [4] | Potency [5]

NC(=O)[C@H]1O[C@@H](O)[C@H](O)[C@@H](O)[C@@H]1O
inactive: Potency [1] | Potency [2] | Potency [3] | Potency [4] | Potency [5]

CCC(=O)Oc1ccc2c(c1)CC[C@@H]1[C@H]2CC[C@]2(C)[C@@H](OC(=O)CC)CC[C@@H]12
inactive: Potency [1] | Potency [2] | Potency [3] | Potency [4] | Potency [5]

O=C(OCCN(CCO)CCO)c1ccccc1O
inactive: Potency [1] | Potency [2] | Potency [3] | Potency [4] | Potency [5]

CCC(Oc1ccccc1)C(=O)N[C@@H]1C(=O)N2[C@@H]1SC(C)(C)[C@@H]2C(=O)O (some centres undefined)
inactive: Potency [1] | Potency [2] | Potency [3] | Potency [4] | Potency [5]

CCOC(=O)COc1ccc2c(=O)cc(-c3ccccc3)oc2c1
inactive: Potency [1] | Potency [2] | Potency [3] | Potency [4] | Potency [5]

CCCCc1cc2c(=O)c(C(=O)OC)c[nH]c2cc1OCc1ccccc1
inactive: Potency [1] | Potency [2] | Potency [3] | Potency [4] | Potency [5]

CC(=O)c1cc2cccc(OCC(O)CNC(C)C)c2o1 (centres undefined)
inactive: Potency [1] | Potency [2] | Potency [3] | Potency [4] | Potency [5]

CC(C)CCC[C@@H](C)[C@H]1CC[C@H]2[C@@H]3CC[C@H]4C[C@@H](O)CC[C@]4(C)[C@@H]3CC[C@]12C
inactive: Potency [1] | Potency [2] | Potency [3] | Potency [4] | Potency [5]

CN(CC(O)CO)C(=O)c1c(I)c(NC(=O)C(CO)CO)c(I)c(C(=O)N(C)CC(O)CO)c1I (centres undefined)
inactive: Potency [1] | Potency [2] | Potency [3] | Potency [4] | Potency [5]

CC(C)[C@@H](C)/C=C/[C@@H](C)[C@H]1CC[C@H]2/C(=C/C=C3\C[C@@H](O)CC[C@@H]3C)CCC[C@]12C
inactive: Potency [1] | Potency [2] | Potency [3] | Potency [4] | Potency [5]

CCC1(C)OC(=O)N(C)C1=O (centres undefined)
inactive: Potency [1] | Potency [2] | Potency [3] | Potency [4] | Potency [5]

C[N+]1(C)[C@@H]2CC(OC(=O)C(O)(c3cccs3)c3cccs3)C[C@H]1[C@H]1O[C@@H]12 (some centres undefined)
inactive: Potency [1] | Potency [2] | Potency [3] | Potency [4] | Potency [5]

Nc1nc2c(c(=O)[nH]1)N(C=O)C(CNc1ccc(C(=O)N[C@@H](CCC(=O)O)C(=O)O)cc1)CN2 (some centres undefined)
inactive: activity change, negative = inhibition [1] -33% [at 0.573 µM] | activity change, negative = cytotoxicity [2] 2.64% [at 0.573 µM] | outcome [3] inactive [at 0.573 µM] | activity change, negative = cytotoxicity [4] 2.47% [at 0.573 µM] | outcome [5] inactive [at 0.702 µM]

CC1(C)S[C@@H]2[C@H](NC(=O)[C@H](NC(=O)N3CCNC3=O)c3ccccc3)C(=O)N2C1C(=O)O (some centres undefined)
inactive: Potency [1] | Potency [2] | Potency [3] | Potency [4] | Potency [5]

OC[C@H]1O[C@@H](OCCc2ccc(O)cc2)[C@H](O)[C@@H](O)[C@@H]1O
inactive: Potency [1] | Potency [2] | Potency [3] | Potency [4] | Potency [5]

CCCCCCCCCCCCCCCC(=O)OC1C(SC)OC(C(NC(=O)C2CC(CCC)CN2C)C(C)Cl)C(O)C1O (centres undefined)
inactive: Potency [1] | Potency [2] | Potency [3] | Potency [4] | Potency [5]
-14%: activity change, negative = inhibition [6]

CCC(=O)OCC(=O)[C@@]1(OC(=O)CC)[C@@H](C)C[C@H]2[C@@H]3CCC4=CC(=O)C=C[C@]4(C)[C@@]3(F)[C@@H](O)C[C@@]21C
inactive: Potency [1] | Potency [2] | Potency [3] | Potency [4] | Potency [5] | Potency [6]

CN(C(=O)CO)c1c(I)c(C(=O)NCC(O)CO)c(I)c(C(=O)NCC(O)CO)c1I (centres undefined)
inactive: Potency [1] | Potency [2] | Potency [3] | Potency [4] | Potency [5]
-14.3%: activity change, negative = inhibition [6]

Oc1c(Br)cc(Br)cc1CNC1CCC(O)CC1 (centres undefined)
-15.3%: activity change, negative = inhibition [6]
inactive: Potency [1] | Potency [2] | Potency [3] | Potency [4] | Potency [5]

COCC1=C(C(=O)O)N2C(=O)[C@@H](NC(=O)/C(=N\OC)c3csc(N)n3)[C@H]2SC1
-16.5%: activity change, negative = inhibition [6]
inactive: Potency [1] | Potency [2] | Potency [3] | Potency [4] | Potency [5]

C[Si](C)(C)O[Si](C)(C)O[Si](C)(C)C
-16.4% [at 114 µM]: activity change, negative = inhibition [6]
inactive: Potency [1] | Potency [2] | Potency [3] | Potency [4] | Potency [5]

CO[C@H]1C[C@@H]2CC[C@@H](C)[C@@](O)(O2)C(=O)C(=O)N2CCCC[C@H]2C(=O)O[C@H]([C@H](C)C[C@@H]2CC[C@@H](OCCO)[C@H](OC)C2)CC(=O)[C@H](C)/C=C(/C)[C@@H](O)[C@@H](OC)C(=O)[C@H](C)C[C@H](C)\C=C/C=C\C=C/1C
inactive: Potency [1] | Potency [2] | Potency [3] | Potency [4] | Potency [5]
-11.8% [at 27.1 µM]: activity change, negative = inhibition [6]

NC(=O)OCC(O)COc1ccc(Cl)cc1 (centres undefined)
inactive: Potency [1] | Potency [2] | Potency [3] | Potency [4] | Potency [5] | Potency [6]

C=C1CC2C3CCC4=CC(=O)C=C[C@]4(C)[C@@]3(F)[C@@H](O)C[C@]2(C)[C@@]1(O)C(=O)COC(C)=O (some centres undefined)
inactive: Potency [1] | Potency [2] | Potency [3] | Potency [4] | Potency [5] | Potency [6]
